# PubChem BioAssay AID2284147 (EPA ToxCast)
# Calls of active or inactive are those of the source. How the source made its calls: active means hit-call score of the fitted dose curve at least 0.9, where 1 is the maximum; inactive means score below 0.9.
# Target: human Angiotensin Receptor AT2 Antagonism, AGTR2 (gene 186) (UniProt P50052)
# Assay: ERF_TW_GPCR_hAGTR2: Eurofins (ERF) G Protein-Coupled Receptor (GPCR) Radioligand Binding LeadHunter Assay for human Angiotensin Receptor AT2 Antagonism
# Method: ERF_TW_GPCR_hAGTR2 is a biochemical, single-readout assay that uses extracted gene-proteins in a cell-free assay. Measurements were taken 3 hour after chemical dosing in a 96-well plate. See AT2 Human Angiotensin GPCR Binding (Agonist Radioligand) Assay, Panlabs.ERF_TW_GPCR_hAGTR2 is an assay component calculated from the ERF_TW_GPCR_hAGTR2 assay. It is designed to measure radioligand binding using a type of binding reporter as detected by scintillation counting with radiometry technology.Data from the assay component ERF_TW_GPCR_hAGTR2 was analyzed at the assay endpoint, ERF_TW_GPCR_hAGTR2, in the positive analysis fitting direction relative to DMSO as the negative control and baseline of activity. Using a type of binding reporter, gain-of-signal activity can be used to understand changes in radioligand binding as they relate to gene AGTR2. To generalize the intended target to other relatable targets, this assay endpoint is annotated to the gpcr intended target family, where the subfamily is angiotensin.
# Human recombinant angiotensin AT2 receptors expressed in CHO-K1 cells are used in modified Tris-HCl buffer pH 7.4. A 2.4 ug aliquot is incubated with 0.05 nM [125I] CGP-42112A for 3 hours at 37C. Non-specific binding is estimated in the presence of 10 uM (Sar1, Ile8)-Angiotensin II. Membranes are filtered and washed, the filters are then counted to determine [125I] […]
# Sequence of human Angiotensin Receptor AT2 Antagonism, AGTR2 (gene 186) (P50052 whole entry, looked up): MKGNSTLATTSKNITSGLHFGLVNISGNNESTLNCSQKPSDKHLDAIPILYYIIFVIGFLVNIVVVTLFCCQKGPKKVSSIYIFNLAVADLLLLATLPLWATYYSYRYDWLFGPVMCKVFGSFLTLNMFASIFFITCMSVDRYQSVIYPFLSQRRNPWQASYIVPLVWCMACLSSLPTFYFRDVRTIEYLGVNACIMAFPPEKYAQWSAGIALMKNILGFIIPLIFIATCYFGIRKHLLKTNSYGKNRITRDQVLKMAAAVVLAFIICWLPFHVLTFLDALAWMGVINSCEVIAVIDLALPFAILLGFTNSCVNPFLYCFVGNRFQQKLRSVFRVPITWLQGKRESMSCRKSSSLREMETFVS
row,Structure (SMILES),AC50
1,O=C(/C=C/c1ccc(O)cc1)CC(=O)/C=C/c1ccc(O)cc1,1.75 µM (active)
